Compounds with a hit are over-represented: about 7.8% of the library has one in this group of screens.
HCMV antiviral: blocks human cytomegalovirus replication. HFF cells, HCMV-luciferase reporter, 72 h; hits give low values. activity change, negative = inhibition, % at 57.5 µM. actives 4.5% (n = 410,000). AID 1259415; in the data active = activity change below about -60%; inconclusive = no clear call, values can overlap the other calls; inactive = above about -39%
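Luciferase read-out from HCMV-luciferase-infected HFFs (MOI 1 PFU/cell) 72 h post infection at 37C; compounds added after 16 h cell attachment; activity normalized between buffer-only basal and Salinomycin (10uM) inhibitor controls.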
Lassa entry inh: inhibitors of Lassa virus binding or cell entry; Lassa virus pseudotype entry inhibition, cell reporter; Potency, µM (highest dose often 37.9 µM), inactives show top-dose activity change, negative = inhibition, most hits filed as inhibitors; actives 1.2% (n = 300,000); AID 540256; calls by dose curve; tested in HEK293 cells; note: potency is the fitted concentration of half-maximal effect; nearly all actives have a fitted effect of over 50% in size
HCV inhibitor: inhibitors of hepatitis C virus infection; actives 3.4% (n = 340,000); Huh7.5.1 HCVcc-Cre infection, luciferase reporter, 44 h; AID 651820; Potency, µM (series often up to 41.8 µM), inactives show at the highest dose activity change, negative = inhibition, actives largely listed as inhibitors; active = well fitted inhibition curve with a large enough effect; inconclusive = small, poorly fitted or top-dose-only effect, or another doubt; inactive = no such curve, though single readings can be large or run the other way; note: potency is the fitted concentration of half-maximal effect
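Luciferase read-out (15 sec integration) after a 15 min room-temperature substrate step quantifies HCVcc-Cre infection. Cells, 1,000 per well, had compound added 4 h post-plating, then virus at ~0.5 moi, and were cultured 44 h.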
Vaccinia mCherry: vaccinia inhibition (mCherry reporter). Vaccinia virus mCherry reporter infection, fluorescence. Potency, µM (titrated, usually from 36.5 µM), without a hit: top-dose activity change, negative = inhibition, most hits filed as inhibitors. actives 0.63% (n = 310,000); calls by dose curve; tested in A549 cells; note: potency is the fitted concentration of half-maximal effect; nearly all actives have a fitted effect of over 35% in size
Marburg entry inh: blocks Marburg virus binding to or entry into cells. actives 1.8% (n = 300,000). AID 540276. Potency, µM (series often up to 37.8 µM), for the others: top-dose activity change, negative = inhibition, most hits filed as inhibitors. Marburg virus pseudotyped entry inhibition, cell reporter; calls by dose curve; tested in HEK293 cells; note: potency is the fitted concentration of half-maximal effect
VACV Venus inh: inhibitors of vaccinia virus (Venus reporter) | actives 0.46% (n = 330,000) | Potency, µM (doses to about 36.5 µM), without a hit: at the top dose activity change, negative = inhibition, actives largely listed as inhibitors | Vaccinia virus Venus reporter expression, fluorescence | AID 720580; calls by dose curve; tested in A549 cells; note: potency is the fitted concentration of half-maximal effect; nearly all actives have a fitted effect of over 30% in size
* = called active by the depositor; i = inactive; ? = inconclusive; . = no result given; + = active, no number; [ ] = remark or other dose. % is set by controls: 0 for no effect and ±100 for the full control effect.

SMILES	HCMV antiviral	Lassa entry inh	HCV inhibitor	Vaccinia mCherry	Marburg entry inh	VACV Venus inh
COC(=O)CC1=C(C(=O)OC)C(c2cccc(OCC(N)=O)c2)C(C#N)=C(N)O1 (configuration not stated)	-101*	2%	-10%	-5%	-30%	4%
COc1ccc(C(C)=O)cc1CSc1nnc(Nc2ccc(C)cc2C)s1	-30	?	?	?	?	8%
O=C(Cc1ccc(F)cc1)NO	.	.	.	i	.	-12%
CNS(=O)(=O)c1cn(CC(=O)Nc2cccc(C(F)(F)F)c2)cc1S(=O)(=O)NC	+	-1%[46.1 µM]	.	-8%	.	2%
Cc1ccc(NC(=O)C2CCCN(S(=O)(=O)c3ccc4[nH]c(=O)ccc4c3)C2)cc1Cl (configuration not stated)	39	-5%[46.1 µM]	.	-13%	.	-11%
CN(Cc1ccc(OCC(O)CN(C)Cc2ccccc2)cc1)Cc1nccn1C (configuration not stated)	0	.	-9%	.	.	.
CN(Cc1c(C(=O)N/N=C/c2ccccc2O)nnn1-c1nonc1N)C1CCCCC1	-98*	.	.	?	.	?
CCOc1ccc(C(CC(=O)Nc2cc(C)c(Cl)cc2OC)N2Cc3ccccc3C2=O)cc1OC (configuration not stated)	6	-5%[46.1 µM]	.	-24%	.	-15%
Cc1cccn2cc(COc3cccc([N+](=O)[O-])c3)nc12	-33	0%[46.1 µM]	-6%	-8%	2%[46.1 µM]	-12%
Cc1cc(/C=C/c2ccnc3ccccc23)ccc1N	.	.	.	-26%	.	-6%
O=C(NCCc1nnc2n1CCN(Cc1cc3ccccc3o1)CC2)c1ccoc1	.	.	.	i	.	-11%
CC(C)CCNC(=O)CN1C(=O)CSc2ccc(S(=O)(=O)N3CCCCC3)cc21	-21	5%[46.1 µM]	.	-14%	.	-15%
Cc1c(Cl)cccc1NC(=O)Cn1c(=O)cc(C)c2c(C)nn(-c3cccc(F)c3)c21	-6	12%[46.1 µM]	.	-4%	.	-1%
COc1cc(NC(=O)c2cc(-c3ccccc3Cl)on2)cc(OC)c1OC	-21	-19%	1.1µM*	i	?	?
Cc1ccc(OCCCC(=O)Nc2ccc(S(=O)(=O)N3CCOCC3)cc2)cc1	-63*	.	?	.	.	.
CCCS(=O)(=O)N1CC(=O)N(c2ccc(C)cc2C)C(C)(C(=O)NC2CCCCCC2)C1 (configuration not stated)	0	13%[46.1 µM]	.	i	.	-15%
C=CCOC(=O)N[C@@H](c1cccc(OC)c1)[C@@H](C)C=CCC(=O)O	.	.	.	.	7%[14.2 µM]	.
CCOc1ccc(CSC2=NCCN2)cc1[N+](=O)[O-]	-26	?	-24%	-13%	4µM*	?
CC(C)C(=O)N1CCN(c2ccccc2NC(=O)COc2ccc(C3CCCCC3)cc2)CC1	.	-12%	?	-17%	7.9µM*	?
CCC1CN(CCNC(=O)C2CCCCN2C)Cc2cc(OC)ccc2O1 (configuration not stated)	.	.	.	-13%	.	6%
CC(=O)c1cnc2nc(SCc3ccc(Cl)cc3)nn2c1C	4	-12%	?	-1%	-13%	-11%
COc1cc2c(c3oc(=O)cc(CC(=O)O)c13)CCC(C)(C)O2	-13	.	10µM*	.	.	.
Cc1cc(C)c2c(=O)n3c(nc2c1)C(Cc1ccccc1)NC(=O)c1cc2ccccc2cc1-3 (configuration not stated)	-72*	.	.	i	.	-23%
COc1ccc(CNC(=O)c2cnc(N3CCN(Cc4ccccc4C#N)C3=O)s2)cc1OC	0	.	.	.	.	.
CCc1cc(=O)oc2c3c(cc(OCC(=O)NCc4cccnc4)c12)OC(C)(C)CC3	-27	.	?	-14%	.	-14%
SMILES	HCMV antiviral	Lassa entry inh	HCV inhibitor	Vaccinia mCherry	Marburg entry inh	VACV Venus inh
COc1ccc(Br)cc1CN(C)C(C)C(=O)Nc1cc([N+](=O)[O-])ccc1OC (configuration not stated)	25	-2%	?	-3%	14µM*	1%
CCSc1ccc([C@@H]2[C@@H]3C(=O)N(CC)C(=O)[C@@H]3[C@]3(C(=O)OC)CCCCN23)cc1	-27	.	0.71µM*	-14%	.	-23%
Cc1oc2ccc(O)c(CN3CCOCC3)c2c1C(=O)Nc1ccc(C(C)C)cc1	28	?	.	-19%	?	-11%
Cc1c(Cl)cccc1NC(=O)C(=O)NCC(c1cccnc1)N1CCN(c2ccccc2)CC1 (configuration not stated)	1	-13%[46.1 µM]	.	-13%	.	-20%
N#Cc1ccc(CSc2nnc(-c3ccncc3)o2)cc1	?	-25%[46.1 µM]	-18%	-26%	0%[46.1 µM]	?
Nc1ccc2c(c1)C(=O)c1cc([N+](=O)[O-])ccc1-2	-7	27%	-8%	-11%	2%	7%
Cn1c(=O)n(C)c2cc(NC(=O)CCl)ccc21	-104*	18µM*	?	.	?	.
CCc1c(C)nc2nncn2c1NCc1ccccc1	-20	-25%[46.1 µM]	.	-15%	0%[46.1 µM]	-13%
CS(=O)(=O)c1cnc(-c2cccnc2)nc1N	-91*	-8%	15%	-5%	1%[46.1 µM]	-3%
Cc1ccc(NC(=O)COC(=O)c2ccc3c(c2)NC(=O)C2CCCN32)cc1 (configuration not stated)	56	1%	10µM*	.	-22%	.
Cc1ccc(CNC(=O)Cn2c(SCC(=O)Nc3ccc(F)cc3)nc3ccccc32)cc1	-93*	?	.	-25%	.	-12%
COc1ccccc1-n1cc(C(=O)NCCN2Cc3ccccc3OC(c3ccsc3)C2)cn1 (configuration not stated)	.	.	.	-17%	.	0%
C[C@]12c3[nH]c4ccc(Cl)cc4c3CCN1C(=O)[C@@H](CC(=O)NCCC1=CCCCC1)C[C@@H]2C(=O)N1CCOCC1	-23	.	11µM*	?	7%	?
CN(C)CCCNC(=S)N(Cc1cccs1)Cc1cc2cc3c(cc2[nH]c1=O)OCCO3	-4	?	2.5µM*	-6%	23µM*	0%
CNC[C@@H](Cc1ccccc1)NC[C@@H](CC1CCCCC1)NCCCc1ccccc1	-101*	.	?	?	.	?
Cc1ccc(C)c(NC(=O)c2cc(S(=O)(=O)N3CCCc4ccccc43)ccc2F)c1	-62*	-29%[46.1 µM]	.	-15%	.	-12%
COc1ccc(-n2c(=O)c3c4c(sc3n3c(SC(C)C)nnc23)COC(C(C)C)C4)cc1 (configuration not stated)	-33	?	.	-19%	2%[46.1 µM]	-15%
COc1ccccc1-c1nnc(C2CCN(C(=O)c3ccccc3C)CC2)o1	-10	2%[46.1 µM]	.	-14%	?	-15%
CCc1ccc2c(c1)cc(CN(C(=S)Nc1cccc(C)c1)C1CC1)c1nnnn12	-18	?	-20%	i	?	-17%
